# A number with no mark means an inactive call. Cut-off read from the data, not from the text of the source: active = fold change mostly below about -2 (no sharp cut-off); inactive = mostly above about -1.8.
# Experiment: TERT promoter activity modulators, primary screen, cell-based, luciferase reporter, human (AID 1259240)
# Conditions: A2780 TERT promoter luciferase reporter, 16 h; at 20 µM, fold versus average of vehicle-only wells
row,Structure (SMILES),fold change
1,Cc1cc(NC(=O)c2onc(C)c2Cl)n(-c2ccccc2)n1,1.18
2,CN1C(=O)/C(=C/c2cn(CC(=O)N3CCCCC3)c3ccccc23)c2ccccc21,-1.35
3,Clc1ccc(Nc2c(-c3c[nH]c4ccccc34)nc3cnccn23)cc1,-1.4
4,O=C(NC1CCCC1)c1ccc2nc(N3CCOCC3)sc2c1,-1.15
5,CC(C)c1ccc(NC(=O)Nc2ccc3snnc3c2)cc1,-1.62
6,COC(=O)CSc1nnc2c3c4c(sc3nc(C)n12)CCCC4,-1.45
7,O=C1c2ccccc2C(=O)N1CCC1=NCCc2ccccc21,-1.59
8,CCOC(=O)C1=C(CS(=O)(=O)c2ccccc2)NC(=O)NC1c1cc(OC)c(OC)cc1OC (stereo not given),1.83
9,COc1ccc(C2=NN3C(C2)c2cc(Cl)ccc2OC3c2cccnc2)cc1 (stereo not given),1.37
10,CCCN(CCC)c1c(NC2CCN(C(=O)OCC)CC2)c(=O)c1=O,-1.25
11,Cc1ccn2cc(-c3cccc(S(=O)(=O)N4CC(C)OC(C)C4)c3)nc2c1 (stereo not given),-1.09
12,O=C(Nc1cccc(F)c1)C1CCCN(S(=O)(=O)c2cnc[nH]2)C1 (stereo not given),1.26
13,COc1cc2c(=O)c(S(=O)(=O)c3ccccc3)cn(Cc3ccccc3Cl)c2cc1OC,-1.09
14,Cc1ccc2nc(NCc3ccc4c(c3)OCO4)c3nncn3c2c1,1.52
15,CC(C)CC(NS(=O)(=O)c1ccc2c(c1)oc(=O)n2C)C(=O)N1CCn2c1nc1ccccc12 (stereo not given),-1.61

# — PubChem BioAssay AID1259240 (Keith Lab, Institute of Cancer Science, University of …, 2017)
